# Test results published in PubChem BioAssay (EPA / NIEHS).
# Activity calls are given as the source filed them. The calls were made as follows: active = hit-call score of the fitted dose curve at least 0.9, where 1 is the maximum; inconclusive = response in the unintended direction; inactive = score below 0.9.
# Target: Estrogen receptor beta (Homo sapiens) (UniProt Q92731)
# Assay: OT_ER_ERbERb_1440: Odyssey Thera (OT) 24-hour HEK293T Protein-Complementation Assay for Estrogen Receptor-beta/-beta Homodimer (AID 2283380);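 also: scored as signal increase over DMSO baseline for both agonists and antagonists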
# Experimental: OT_ER_ERbERb_1440 is a cell-based assay that uses HEK293T, a human kidney cell line, with measurements taken at 24 hours after chemical dosing in a 384-well plate.OT_ER_ERbERb_1440 is one of one assay component(s) measured or calculated from the OT_ER_ERbERb_1440 assay. It is designed to make measurements of protein fragment complementation, a form of binding reporter, as detected with fluorescence intensity signals by Protein-fragment Complementation technology.Data from the assay component OT_ER_ERbERb_1440 was analyzed into 1 assay endpoint. This assay endpoint, OT_ER_ERbERb_1440, was analyzed in the positive analysis fitting direction relative to DMSO as the negative control and baseline of activity. Using a type of binding reporter, measures of receptor for gain-of-signal activity can be used to understand the binding at the pathway-level as they relate to the gene ESR2. Furthermore, this assay endpoint can be referred to as a primary readout, because the performed assay has only produced 1 assay endpoint. To generalize the intended target to other relatable targets, this assay endpoint is annotated to the nuclear receptor intended target family, where the subfamily is steroidal.
# Protein-fragment complementation assay, or PCA, is a method for the identification and quantification of protein-protein interactions. In the PCA, the proteins of interest ("bait" and "prey") are each covalently linked to fragments of a third protein (e.g. DHFR, which acts as a "reporter"). Interaction between the bait and the prey proteins brings the fragments of the reporter protein in close proximity to allow them to form a functional reporter protein whose activity can be measured. The OT ER beta / ER beta assay is a homodimer PCA of the ligand binding domain (LBD; amino acids 310-547) of human ER beta stably expressed in HEK293T cells. […] Cells are fixed in 4 percent formaldehyde and stained with Draq5 (BioStatus) to identify cells prior to signal detection. Fluorescent signal in the basal state of the assay is very low and is primarily punctuate and cytoplasmic. Modulation of this assay is quantified as an increase in mean fluorescence intensity in the nucleus (for agonists) or in the nucleus and cytoplasm (antagonists) relative to vehicle controls, and can be quantified on a high content imaging device or a laser scanning cytometer. The latter instrument is favored for this assay because of the rapid mode of data acquisition, the ability to acquire data from the entire cell population in a well (as opposed to a fraction of the well on the high content devices) and the larger dynamic range typically achieved with this instrument. To assess sensitivity of the ER beta/ER beta LBD assay to ligand, cells were treated with the ER agonist 17- beta-estradiol (E2) in 10-point concentration- response format for 24 hours and monitored response on a laser scanning plate cytometer (Acumen eX3; TTP Lab Tech).
# Estrogen receptor beta (Homo sapiens), sequence (Q92731 whole entry, looked up): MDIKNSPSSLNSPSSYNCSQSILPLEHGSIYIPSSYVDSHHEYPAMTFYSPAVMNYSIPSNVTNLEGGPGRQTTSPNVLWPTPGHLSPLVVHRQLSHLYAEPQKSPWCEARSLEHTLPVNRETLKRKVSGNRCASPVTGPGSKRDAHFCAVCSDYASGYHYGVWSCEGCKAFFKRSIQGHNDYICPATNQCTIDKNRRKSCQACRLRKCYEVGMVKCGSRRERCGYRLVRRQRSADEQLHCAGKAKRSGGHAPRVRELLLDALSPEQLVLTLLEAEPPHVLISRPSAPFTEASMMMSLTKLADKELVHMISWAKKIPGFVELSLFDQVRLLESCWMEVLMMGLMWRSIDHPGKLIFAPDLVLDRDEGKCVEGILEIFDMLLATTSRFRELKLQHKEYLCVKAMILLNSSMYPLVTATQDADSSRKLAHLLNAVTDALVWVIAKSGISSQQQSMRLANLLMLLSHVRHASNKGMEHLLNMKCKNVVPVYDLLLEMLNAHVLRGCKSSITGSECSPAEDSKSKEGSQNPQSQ
SMILES,outcome,AC50
CC(C)[C@H](C(=O)O[C@H](C#N)c1cccc(Oc2ccccc2)c1)c1ccc(Cl)cc1,inactive,
CCOP(=S)(OCC)SCCSCC,inactive,
CCc1cccc(C)c1N(C(=O)CCl)C(C)COC (stereo not given),inactive,
CCOC(=O)CC(SP(=O)(OC)OC)C(=O)OCC (stereo not given),inactive,
CCC(CC)Nc1c([N+](=O)[O-])cc(C)c(C)c1[N+](=O)[O-],,13.5 µM (active)
COP(=O)(OC)OC(Br)C(Cl)(Cl)Br (stereo not given),inactive,
Nc1c(Cl)cc([N+](=O)[O-])cc1Cl,inactive,
C[N+]1(C)CCCCC1,inactive,
CC(C1CC1)C(O)(Cn1cncn1)c1ccc(Cl)cc1 (stereo not given),,31.1 µM (active)
COc1ccc(C(=CC(=O)N2CCOCC2)c2ccc(Cl)cc2)cc1OC,inactive,
CSc1nnc(C(C)(C)C)c(=O)n1N,inactive,
CCc1cccc(CC)c1N(COC)C(=O)CCl,inactive,
CN(C)C(=O)Nc1cccc(C(F)(F)F)c1,inactive,
CC(=NC#N)N(C)Cc1ccc(Cl)nc1,inactive,
CC(COc1ccc(Oc2ccccc2)cc1)Oc1ccccn1 (stereo not given),inactive,
CCOP(=S)(OCC)Oc1ccc2c(C)c(Cl)c(=O)oc2c1,inactive,
CN(C)NC(=O)CCC(=O)O,,16.8 µM (active)
CCOP(=O)(NC(C)C)Oc1ccc(SC)c(C)c1 (stereo not given),inactive,
CCNc1nc(Cl)nc(NC(C)(C)C#N)n1,inactive,
N#CSCSC#N,inactive,

SMILES,outcome,AC50
CC1(C(=O)Nc2ccc(O)c(Cl)c2Cl)CCCCC1,,20.6 µM (active)
CNc1cnn(-c2cccc(C(F)(F)F)c2)c(=O)c1Cl,inactive,
C#CCC1=C(C)C(OC(=O)C2C(C=C(C)C)C2(C)C)CC1=O (stereo not given),inactive,
Cc1cc(C2CC2)nc(Nc2ccccc2)n1,,50 µM (active)
Cc1ccn2nc(S(=O)(=O)Nc3c(F)cccc3F)nc2n1,inactive,
C[Si](Cn1cncn1)(c1ccc(F)cc1)c1ccc(F)cc1,inactive,
CCOP(=O)(OCC)Oc1cc(C)nc(C(C)C)n1,inactive,
Nc1nc(N)nc(NC2CC2)n1,inactive,
CCCCSP(=O)(SCCCC)SCCCC,inactive,
CC1=NNC(=O)N(/N=C/c2cccnc2)C1,inactive,
CC(C)N(C(=O)SCC(Cl)=C(Cl)Cl)C(C)C,inactive,
COc1cccc(C(=O)NN(C(=O)c2cc(C)cc(C)c2)C(C)(C)C)c1C,inactive,
CCCSP(=O)(OCC)SCCC,inactive,
CC(Oc1cccc(Cl)c1)C(=O)O (stereo not given),inactive,
FC(F)C(F)(F)OCC(Cn1cncn1)c1ccc(Cl)cc1Cl (stereo not given),inactive,
CNC(=O)ON=C(SC)C(=O)N(C)C,inactive,
CCCCN(CC)c1c([N+](=O)[O-])cc(C(F)(F)F)cc1[N+](=O)[O-],inactive,
CCOP(=S)(OCC)OC(Cl)C(Cl)(Cl)Cl (stereo not given),inactive,
CCCOCC(=Nc1ccc(Cl)cc1C(F)(F)F)n1ccnc1,inactive,
CCCSP(=O)(OCC)Oc1ccc(Br)cc1Cl (stereo not given),inactive,
